In all, about 350,000 compounds went through this assay and about 600 (0.17%) were called active.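 Rule for the calls: active = every replicate shows inhibition of at least 40%; inconclusive = mean inhibition at least 40% but some replicate below; inactive = the rest.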 The entries come from a sample that favours actives as a whole.

The values below come from PubChem BioAssay AID651687 (Broad Institute, 2012).

A short description of the experiment: compounds lowering acetylated PGC1a in cells – cell-based, U2OS, AlphaScreen, inhibitor mode, primary screen (AID 651687).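 Note: 0% = neutral control wells and 100% = positive control wells.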 As to conditions: U2OS PGC1a acetylation, AlphaScreen anti-acetyl-lysine; at 15.6 µM; stronger effect = higher value. Background: In Alpha technology, singlet oxygen from a donor bead excites a nearby acceptor bead.
As for `COC1C(O)C(C)OC(OC2CCC3(C=O)C(CCC4C3CCC3(C)C(C5=CC(=O)OC5)CCC43O)C2)C1O` (stereo not given), the inhibition (usually the change of the read-out against control, counted positive when it falls) was 82.1% (active). On to `COC(=O)C1=C(c2ccc(OCc3ccccc3)cc2)C[C@@H]2CC[C@H]1N2C(=O)NCc1cccc(F)c1`, for which the inhibition is -39.8% (inactive). To `c1ccc(C(CN2CCCCC2)c2ccccc2)cc1` belongs 40.7% (active); to `CCOC(=O)c1cccc(C2=C(CNC(=O)c3ccncc3)[C@H]3CC[C@@H](C2)N3Cc2ccccc2)c1`, -1.43% (inactive). Consider `O=C(Cc1ccncc1)N1CCCCN2[C@H](CO)[C@@H](c3ccc(C#CC4(O)CCCC4)cc3)[C@H]2C1`, for which the inhibition is -7.38% (inactive). The figure for `O=C(c1ccccc1)C(O)(CN1CCCCC1)c1ccccc1` (stereo not given) is -2.16% (inactive); for `O=C(NCC1=C(c2ccc3ccccc3c2)C[C@@H]2CC[C@H]1N2Cc1ccco1)c1cccs1` it is -0.267% (inactive).

Regarding `OC[C@@H]1[C@H]2c3ccccc3NC[C@H]2N1Cc1cccnc1`, the inhibition is 3.98% (inactive). To `O=C(Cc1cccnc1)N1CCCCN2[C@@H](CO)[C@H](c3ccc(C#CC4CCCC4)cc3)[C@@H]2C1` belongs -10.8% (inactive). The figure for `O=C(Cc1ccncc1)N1CCCCN2[C@@H](CO)[C@H](c3ccc(-c4ccncc4)cc3)[C@@H]2C1` is 1.83% (inactive). To `COC(=O)C(c1ccccc1)N1CCCCCC1` (stereo not given) belongs 5.94% (inactive); to `CCC(C)(O)C(=O)OC1C(=O)OC2CC3C(C)=CC(=O)C(O)C3(C)C3C4(O)OCC23C1C(C)C4O` (stereo not given), 80% (active); to `N#Cc1cccc(-c2ccc([C@H]3[C@@H](CO)N4CCCCN(C(=O)Cc5cccnc5)C[C@@H]34)cc2)c1`, -1.39% (inactive).

As to `O=c1[nH]c2ccccc2n1C1CCN(C(c2ccccc2)c2nnnn2Cc2ccccc2)CC1` (stereo not given), the inhibition was 10.6% (inactive). The figure for `COC(=O)C[C@@H]1CC[C@@H]2NC[C@@H](O)COC[C@H]2O1` is -2.11% (inactive).
